molecular target: Cyclin-dependent kinase 4 (Homo sapiens) (UniProt P11802); conditions: at 0.1 µM
Sequence (P11802 whole entry): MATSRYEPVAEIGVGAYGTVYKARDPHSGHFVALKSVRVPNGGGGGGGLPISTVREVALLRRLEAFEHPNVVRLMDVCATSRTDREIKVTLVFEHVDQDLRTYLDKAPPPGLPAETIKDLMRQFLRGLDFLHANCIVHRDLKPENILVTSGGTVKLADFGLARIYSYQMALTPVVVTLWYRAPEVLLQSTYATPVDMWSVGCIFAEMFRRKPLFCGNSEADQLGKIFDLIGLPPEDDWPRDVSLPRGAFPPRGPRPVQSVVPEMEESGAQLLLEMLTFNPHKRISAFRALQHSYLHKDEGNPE

| SMILES | inhibition [%] |
| --- | --- |
| O=C(Nc1n[nH]c2cc(-c3ccc(F)cc3)ccc12)C1CC1 | 2.64 |
| O=S(=O)(CCNCc1ccc(-c2ccc3ncnc(Nc4ccc(OCc5cccc(F)c5)c(Cl)c4)c3c2)o1)c1ccccc1 | 4.84 |
| COc1cc2ncn(-c3cc(OCc4ccccc4C(F)(F)F)c(C(=O)N(C)C)s3)c2cc1OC | 1.04 |
| COc1ccc(-c2cc3c(N)ncnc3o2)cc1 | 0.18 |
| Cc1ccc2c(-c3ccnc(Nc4ccccc4)n3)c(-c3ccc(F)cc3)nn2n1 | 6.51 |
| Nc1nc(-c2cccc(Cl)c2)c(-c2ccc3ncccc3n2)s1 | 1.67 |
| CNC(=O)c1cncc(/C=C/c2ccccc2Cl)c1 | -1.43 |
| COc1ccc2c(-c3ccnc(Nc4cccc(OC(F)(F)F)c4)n3)cnn2n1 | 3.8 |
| CCCN1CCC(c2ccc(Nc3nc(Nc4cc(F)ccc4C(N)=O)c4cc[nH]c4n3)c(OC)c2)CC1 | 7.7 |
| COc1cc2c(cc1Nc1nc(Nc3ccsc3C(N)=O)c3cc[nH]c3n1)N(C(=O)CN(C)C)CCC2(C)C | 5.42 |
| Fc1ccc(-c2cc(-c3c[nH]nc3-c3ccccn3)ccn2)cc1 | 1.98 |
| CCNC(=O)O[C@H]1CN[C@H](C#Cc2cc3ncnc(Nc4ccc(OCc5cccc(F)c5)c(Cl)c4)c3s2)C1 | 2.39 |
| c1ccc(COc2ccc(Nc3ncnc4ccc(-c5ccco5)cc34)cc2)cc1 | -0.08 |
| NC(=O)c1sc(-n2cnc3ccc(C(F)(F)F)cc32)cc1OCc1ccccc1Br | 1.68 |
| CS(=O)(=O)CCNCc1ccc(-c2ccc3ncnc(Nc4ccc(OCc5ccccc5)c(C(F)(F)F)c4)c3c2)o1 | 2.38 |
| CC(=O)Nc1cccc(C#Cc2cncnc2Nc2ccc(OCc3cccc(F)c3)c(Cl)c2)c1 | 1.84 |
| CCn1c(-c2nonc2N)nc2ccccc21 | 1.45 |

| SMILES | inhibition [%] |
| --- | --- |
| COc1cccc(-n2ncc3c(N/N=C/c4ccc(F)cc4)ncnc32)c1 | 6.67 |
| CCN1CCC(CC(=O)Nc2n[nH]c3nnc(-c4cccc(F)c4F)cc23)CC1 | 5.41 |
| COc1cc(Nc2nccc(Nc3ccc4c(C)n[nH]c4c3)n2)cc(OC)c1OC | 2.86 |
| CCn1c(-c2nonc2N)nc2cnc(Oc3cccc(NC(=O)c4ccc(N(C)C)cc4)c3)cc21 | 1.81 |
| COc1ccc(-c2oc3ncnc(N)c3c2-c2ccc(NC(=O)Nc3cc(C(F)(F)F)ccc3F)cc2)cc1 | 3.09 |
| CCN(CC)S(=O)(=O)c1ccc(OC)c(Nc2ncc(-c3ccccc3)o2)c1 | 1.62 |
| Fc1ccc(-c2nn3ncccc3c2-c2ccnc(Nc3ccc4c(c3)OCCO4)n2)cc1 | 1.89 |
| CCCN(CCS(C)(=O)=O)Cc1ccc(-c2ccc3ncnc(Nc4ccc(OCc5cccc(F)c5)c(Cl)c4)c3c2)o1 | 1.25 |
| CCn1c(-c2nonc2N)nc2c(C#CC(C)(C)O)nc(OC[C@H](N)c3ccccc3)cc21 | 2.31 |
| COc1cccc(-c2c[nH]c3c(N/N=C/c4ccncc4)ncnc23)c1 | 10.5 |
| c1cc(-c2cnn3nc(N4CCOCC4)ccc23)nc(NC2CC2)n1 | 15 |
| CN(C)CCOc1ccc(-c2nc(-c3ccncc3)c(-c3ccc4c(c3)CC/C4=N\O)[nH]2)cc1 | 2.94 |
| CCc1nn2ncccc2c1-c1ccnc(NC2CC2)n1 | 5.47 |
| Clc1ccc(-c2nn3ncccc3c2-c2ccnc(Nc3ccccc3)n2)cc1 | 1.45 |
| COc1cc(/C=N/Nc2ncnc3[nH]ncc23)ccc1O | 2.99 |
| NS(=O)(=O)c1ccc(Nc2ncc(-c3ccccc3)o2)cc1 | 9.25 |
| COc1ccc2[nH]c3c4[nH]c5ccc(OC)cc5c4c4c(c3c2c1)C(=O)NC4=O | 2.56 |
